Only some compounds are listed: those with a hit (about 14% of all), similar ones and a draw of the others.
Sm TGR block – qHTS Assay for the Inhibitors of Schistosoma Mansoni Peroxiredoxins; purified TGR, DTNB reduction, TNB absorbance 405 nm; Potency, µM (series often up to 114 µM), for inactives: at the top dose activity change, negative = inhibition, actives largely listed as inhibitors; 360,000 tested, 3% active; AID 485364, 2010; note: potency is the fitted concentration of half-maximal effect; nearly all actives have a fitted effect of over 60% in size
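TGR 20 nM + NADPH 100 uM (dispensed conc.), cpd preinc 15 min RT; start with NADPH (500 uM addition) then DTNB (15 mM addition). Kinetic TNB absorbance, 405 nm filter. Four-parameter Hill fit across titration.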
Pf growth 96h – Primary qHTS for delayed death inhibitors of the malarial parasite plastid, 96 hour incubation; P. falciparum luciferase reporter growth, 96 h; Potency, µM (titrated, usually from 28.7 µM), inactives show at the top dose activity change, negative = inhibition, hits mostly inhibitors; 320,000 tested, 6.9% active; AID 504834, 2011; note: potency is the fitted concentration of half-maximal effect
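Readout is luminescence from an integrated firefly luciferase in P. falciparum. Red cells, 2% hematocrit and 0.05% parasitemia final, were cultured with compound through two parasite generations (96 hours) at 37 C, 5% CO2.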
FBPA Giardia inh – qHTS Assay for Inhibitors of Fructose-1,6-bisphosphate Aldolase from Giardia Lamblia. Potency, µM (titrated, usually from 59.6 µM), for inactives: at the highest dose activity, negative = inhibition, actives largely listed as inhibitors. purified Giardia FBPA. AID 2451, 2010. 290,000 tested, 0.71% active. A8B2U2; note: potency is the fitted concentration of half-maximal effect; nearly all actives have a fitted effect of over 55% in size
Target sequence (A8B2U2 whole entry, looked up): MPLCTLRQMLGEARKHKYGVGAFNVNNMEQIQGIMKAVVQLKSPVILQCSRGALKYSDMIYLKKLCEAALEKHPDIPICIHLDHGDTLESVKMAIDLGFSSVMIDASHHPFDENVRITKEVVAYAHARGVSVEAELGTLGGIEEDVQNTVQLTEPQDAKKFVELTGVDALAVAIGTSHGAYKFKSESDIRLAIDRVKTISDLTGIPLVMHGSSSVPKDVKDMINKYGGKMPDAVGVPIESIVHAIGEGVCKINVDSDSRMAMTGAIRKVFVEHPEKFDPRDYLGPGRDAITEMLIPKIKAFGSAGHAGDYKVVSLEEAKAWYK
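40 nM FBPA preincubated 10 min at RT with compound (up to 57.5 uM final), then substrate plus GAPDH/TPI/NAD/arsenate coupling and diaphorase/resazurin added. Fluorescence read after 20 min at RT, 525/598 nm.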
HCMV inh – qHTS Assay for inhibitors of the human cytomegalovirus (HCMV). HFF cells, HCMV-luciferase reporter, 72 h; hits give low values. 410,000 tested, 4.5% active. AID 1259415, 2018. activity change, negative = inhibition, % at 57.5 µM; in the data active = activity change below about -60%; inconclusive = no clear call, values can overlap the other calls; inactive = above about -39%
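Human foreskin fibroblasts infected with luciferase-reporter HCMV at MOI 1 PFU/cell, compounds at two doses. Luciferase measured 72 h post infection; normalized to buffer-only basal and Salinomycin (10uM) controls.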
Pf growth 48h – Primary qHTS for delayed death inhibitors of the malarial parasite plastid, 48 hour incubation | P. falciparum luciferase growth in erythrocytes, 48 h | AID 504832, 2011 | Potency, µM (series often up to 28.7 µM), for the others: at the top dose activity change, negative = inhibition, usual class: inhibitors | 310,000 tested, 5.9% active; note: potency is the fitted concentration of half-maximal effect
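A one-generation exposure of luciferase-tagged malaria parasites in RPMI 1640/Albumax erythrocyte culture, 37 C and 5% CO2. Inhibition is inferred from decreased luminescence after adding detection reagent.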
Numbers without * were called inactive; [ ] = dose if it differs, or a comment. Unless noted, calls come from the whole dose curve; as a rule, active = well fitted curve in the direction sought with a large enough effect; inconclusive = small, poorly fitted or top-dose-only effect, or another doubt; inactive = no such curve, though single readings can be large; an effect the other way counts as inactive or inconclusive. % is set by controls: 0 for no effect and ±100 for the full control effect.

What do the screens show for `O=C(Nc1ccc(Cl)cc1)Nc1nnc(SCc2ccccc2)s1`?
Sm TGR block: -6%; Pf growth 96h: inconclusive; FBPA Giardia inh: 3%; HCMV inh: -35; Pf growth 48h: 12%

How did O=C(Nc1ccc(-c2csc(-c3ccccc3)n2)cc1)c1ccccc1 do in these assays?
Sm TGR block: 0%; Pf growth 96h: inconclusive; FBPA Giardia inh: 2%; HCMV inh: -101*; Pf growth 48h: inconclusive

How did CC[C@H](C)[C@H](NC(=O)[C@H](CC(=O)O)NC(=O)[C@H](CC(C)C)NC(=O)[C@H](Cc1cnc[nH]1)NC(=O)[C@H](C)NC(=O)[C@H](Cc1ccccc1)NC(=O)[C@H](Cc1ccc(O)cc1)NC(=O)[C@@H](NC(=O)[C@H](C)NC(=O)[C@H](CCC(=O)O)NC(=O)[C@H](CCCCN)NC(=O)[C@H](CC(=O)O)NC(=O)[C@H](CCSC)NC(=O)[C@H](CC(C)C)NC(C)=O)C(C)C)C(=O)N[C@H](C(=O)N[C@@H](Cc1c[nH]c2ccccc12)C(=O)O)[C@@H](C)CC do in these assays?
FBPA Giardia inh: 2%

What do the screens show for `O=C(CCNC(=O)c1ccc(Br)cc1)NC1CCCc2ccccc21` (centres undefined)?
Sm TGR block: -2%; Pf growth 96h: 3%; HCMV inh: -81*; Pf growth 48h: inconclusive

Results for Cc1ccc(Nc2c(-c3ccc(C)o3)nc3ncccn23)cc1 ?
Sm TGR block: 20µM*; Pf growth 96h: 5%; FBPA Giardia inh: 2%; HCMV inh: -32; Pf growth 48h: -10%

What do the screens show for `CCN1C(=NCCc2cccs2)N[C@@H](c2cccs2)C(C(=O)OC)=C1C`?
Sm TGR block: -8%; Pf growth 96h: inconclusive; FBPA Giardia inh: -11%; Pf growth 48h: 7.4µM*

How did CCCn1c(=O)c2ccccc2n2c(SCc3nc4ccccc4s3)nnc12 do in these assays?
Sm TGR block: -17%; Pf growth 96h: 10µM*; FBPA Giardia inh: 1%; HCMV inh: 25; Pf growth 48h: 103%

How did Cc1cc(N2CCOCC2)n2nc(C)c(-c3ccccc3Cl)c2n1 do in these assays?
Sm TGR block: 0%; Pf growth 96h: 5.2µM*; FBPA Giardia inh: 9%; HCMV inh: -12; Pf growth 48h: inconclusive

Results for Cc1ccc(Cc2c(C)nc3nc(SCC(=O)NCc4ccco4)nn3c2C)cc1 ?
Sm TGR block: 40µM*; Pf growth 96h: -13%; FBPA Giardia inh: -8%; HCMV inh: -14; Pf growth 48h: 1%

How did Cc1ccc(CNS(=O)(=O)c2cc(C(=O)Nc3ccc(C(C)C)cc3)ccc2F)cc1 do in these assays?
Sm TGR block: 4%; HCMV inh: -5

Results for NC(=O)c1ccccc1NC(=O)c1ccccc1Cl ?
Sm TGR block: -2%; Pf growth 96h: inconclusive; FBPA Giardia inh: 7%; HCMV inh: -34; Pf growth 48h: 3%

What do the screens show for `O=c1cccccc1NCc1ccccc1`?
Sm TGR block: 35µM*; Pf growth 96h: 1%; FBPA Giardia inh: 8.9µM*; HCMV inh: -33

How did CC(=O)Nc1ccc(N=NN2CCOCC2)cc1 do in these assays?
Sm TGR block: 8.9µM*; Pf growth 96h: 39%; FBPA Giardia inh: -2%; HCMV inh: -39; Pf growth 48h: 17%

Results for CCOc1ccc(-n2c(SCC(N)=O)nc3c(c2=O)SCC3)cc1 ?
Sm TGR block: -1%; Pf growth 96h: -30%; FBPA Giardia inh: -5%; HCMV inh: 46; Pf growth 48h: 8.3µM*

Results for COc1ccc(S(=O)(=O)Nc2ccccc2C(=O)NCc2ccco2)cc1 ?
Sm TGR block: -1%[11.4 µM]; Pf growth 96h: -12%; FBPA Giardia inh: 19%; HCMV inh: -11

Results for O=S(=O)(NC1Cc2ccccc2C1)c1ccccc1 ?
Sm TGR block: -17%; Pf growth 96h: 10%; FBPA Giardia inh: -3%; HCMV inh: -9; Pf growth 48h: 3%

What do the screens show for `CCCCN(CCCC)CC(O)c1cc(Cl)cc2c1-c1ccc(Cl)cc1/C2=C/c1ccc(Cl)cc1` (centres undefined)?
Pf growth 96h: 0.021µM*; Pf growth 48h: 0.015µM*

How did COc1ccccc1CNCCS(=O)(=O)NCc1ccccc1 do in these assays?
HCMV inh: -18

How did O=C(Nc1nc(-c2cccs2)cs1)c1cccc(S(=O)(=O)N2CCCCCC2)c1 do in these assays?
Sm TGR block: 5%; FBPA Giardia inh: -7%; HCMV inh: 95; Pf growth 48h: -21%

What do the screens show for `O=C(COc1ccc(Br)cc1)Nc1cc(S(=O)(=O)N2CCCCC2)ccc1N1CCCCC1`?
Sm TGR block: 6%; Pf growth 96h: 1.9µM*; FBPA Giardia inh: 0%; HCMV inh: -27; Pf growth 48h: -12%

How did COc1ccc2oc(=N)c(C(=O)Nc3ccc(Cl)cc3)cc2c1 do in these assays?
Sm TGR block: -13%; Pf growth 96h: inconclusive; FBPA Giardia inh: -2%; HCMV inh: 16; Pf growth 48h: -27%

What do the screens show for `CCCCn1c(N)c(N(CCC(C)C)C(=O)C2CCCN(C(=O)c3ccc(Cl)cc3)C2)c(=O)[nH]c1=O` (centres undefined)?
Sm TGR block: -18%; Pf growth 96h: inconclusive; HCMV inh: -16; Pf growth 48h: 0%

What do the screens show for `CC(C)NC(=S)N/N=C/C1=CCC2CC1C2(C)C` (centres undefined)?
Sm TGR block: -9%; Pf growth 96h: inconclusive; FBPA Giardia inh: 0%; HCMV inh: 150; Pf growth 48h: 13µM*

Results for CCOc1ccc(CCNC(=O)CCc2nnc3ccc(N4CCOCC4)nn23)cc1 ?
Sm TGR block: -1%; Pf growth 96h: 14%; FBPA Giardia inh: -1%; HCMV inh: -7; Pf growth 48h: -7%

Results for CC(C)C[C@@H](CN1CCC[C@@H]1CN1C(=S)NC[C@@H]1Cc1ccc(O)cc1)N1C[C@H](Cc2ccc(O)cc2)N(CC2CCCCCC2)C1=S ?
HCMV inh: -100*

Results for CCC(=O)c1ccc(OCC(=O)NC2CCN(Cc3ccccc3)CC2)cc1 ?
HCMV inh: -105*

What do the screens show for `CC(=O)c1cccc(N(C(=O)c2ccccn2)C(C(=O)NC2CCCCC2)c2ccccc2)c1` (centres undefined)?
Sm TGR block: -11%; Pf growth 96h: 10µM*; HCMV inh: -19; Pf growth 48h: -26%

Screens deposited in PubChem BioAssay by National Center for Advancing Translational Sciences (NCATS).
